In the supplement of paper PMC6411743:
± gives the standard deviation of the averaged measurements. The full data set covers some 6,200 targets. This sample favours those with the largest changes.

Compound: Nc1ncnc2c1ncn2[C@@H]1O[C@H](COP(=O)(O)OP(=O)(O)NP(=O)(O)O)[C@@H](O)[C@H]1O [adenylyl imidodiphosphate]
Experiment: NP40-soluble protein abundance relative to vehicle (solubility fold change) (ratio); higher = more soluble protein in presence of AMP-PNP
In short: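 Data come from three independent experiments in which Dounce-homogenised Jurkat crude lysate was treated at eight concentrations from 0.1 to 10 mM. Treatment ran 10 min at room temperature and then 3 min at 37 °C, after which 0.8% NP40 and benzonase were added for 60 min at 4 °C before ultracentrifugation. The supernatant underwent TMT labelling and LC-MS/MS, and vsn-normalised intensities were expressed as fold change against the detergent-processed vehicle in each replicate.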

UniProt Q8N4N3, sequence (Q8N4N3 whole entry): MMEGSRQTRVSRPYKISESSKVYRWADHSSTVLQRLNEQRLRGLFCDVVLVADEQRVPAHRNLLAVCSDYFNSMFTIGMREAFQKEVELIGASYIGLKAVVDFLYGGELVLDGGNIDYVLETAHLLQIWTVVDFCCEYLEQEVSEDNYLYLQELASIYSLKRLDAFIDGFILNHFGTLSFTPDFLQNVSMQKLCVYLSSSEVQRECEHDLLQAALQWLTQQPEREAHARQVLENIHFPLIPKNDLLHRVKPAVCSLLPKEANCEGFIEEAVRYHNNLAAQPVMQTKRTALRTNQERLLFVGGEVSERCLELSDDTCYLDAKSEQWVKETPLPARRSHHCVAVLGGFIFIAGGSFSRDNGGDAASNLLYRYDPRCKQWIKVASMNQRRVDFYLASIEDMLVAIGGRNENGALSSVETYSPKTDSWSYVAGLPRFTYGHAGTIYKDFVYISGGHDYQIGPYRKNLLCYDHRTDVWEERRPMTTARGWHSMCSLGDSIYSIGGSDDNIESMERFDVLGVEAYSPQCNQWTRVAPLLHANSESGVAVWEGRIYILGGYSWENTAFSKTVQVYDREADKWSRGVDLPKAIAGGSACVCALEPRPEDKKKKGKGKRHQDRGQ
UniProt Q8N5M4, sequence (Q8N5M4 whole entry, one chain of several): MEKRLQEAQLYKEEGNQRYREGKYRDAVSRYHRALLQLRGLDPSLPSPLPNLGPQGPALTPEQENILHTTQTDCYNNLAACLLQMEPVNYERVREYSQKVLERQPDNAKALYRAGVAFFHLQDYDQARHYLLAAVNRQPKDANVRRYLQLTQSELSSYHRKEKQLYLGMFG
UniProt Q96C36, sequence (Q96C36 whole entry): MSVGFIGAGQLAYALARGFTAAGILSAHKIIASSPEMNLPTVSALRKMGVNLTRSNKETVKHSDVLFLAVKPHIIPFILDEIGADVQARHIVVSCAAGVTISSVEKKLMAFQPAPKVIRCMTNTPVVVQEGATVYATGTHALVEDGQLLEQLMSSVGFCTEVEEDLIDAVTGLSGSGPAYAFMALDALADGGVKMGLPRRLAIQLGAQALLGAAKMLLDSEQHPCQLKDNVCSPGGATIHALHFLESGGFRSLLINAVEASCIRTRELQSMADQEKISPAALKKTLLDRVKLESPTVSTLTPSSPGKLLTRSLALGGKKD
UniProt Q8IZ07, sequence (Q8IZ07 whole entry): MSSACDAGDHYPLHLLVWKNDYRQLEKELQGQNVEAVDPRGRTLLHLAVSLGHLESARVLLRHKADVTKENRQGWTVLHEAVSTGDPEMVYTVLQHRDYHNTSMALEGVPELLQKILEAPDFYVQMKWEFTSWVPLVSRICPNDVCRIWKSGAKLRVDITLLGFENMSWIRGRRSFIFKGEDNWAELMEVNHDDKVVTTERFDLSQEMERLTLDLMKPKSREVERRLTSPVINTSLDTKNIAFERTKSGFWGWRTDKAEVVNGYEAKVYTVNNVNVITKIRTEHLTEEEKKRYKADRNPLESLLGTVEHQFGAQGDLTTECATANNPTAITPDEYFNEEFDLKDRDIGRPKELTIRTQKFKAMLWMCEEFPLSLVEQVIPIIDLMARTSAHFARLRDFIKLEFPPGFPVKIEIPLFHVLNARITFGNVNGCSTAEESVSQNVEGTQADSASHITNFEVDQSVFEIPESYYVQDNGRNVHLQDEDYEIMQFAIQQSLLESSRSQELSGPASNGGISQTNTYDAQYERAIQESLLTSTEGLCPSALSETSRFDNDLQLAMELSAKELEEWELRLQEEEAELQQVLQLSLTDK
UniProt Q8WZ82, sequence (Q8WZ82 whole entry): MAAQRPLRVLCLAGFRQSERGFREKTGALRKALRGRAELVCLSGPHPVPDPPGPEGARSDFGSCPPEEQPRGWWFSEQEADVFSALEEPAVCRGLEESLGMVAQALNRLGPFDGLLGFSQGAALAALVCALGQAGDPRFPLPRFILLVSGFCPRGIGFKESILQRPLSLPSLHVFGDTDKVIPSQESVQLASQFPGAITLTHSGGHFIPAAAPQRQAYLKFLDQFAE
UniProt Q8N122, sequence (Q8N122 whole entry): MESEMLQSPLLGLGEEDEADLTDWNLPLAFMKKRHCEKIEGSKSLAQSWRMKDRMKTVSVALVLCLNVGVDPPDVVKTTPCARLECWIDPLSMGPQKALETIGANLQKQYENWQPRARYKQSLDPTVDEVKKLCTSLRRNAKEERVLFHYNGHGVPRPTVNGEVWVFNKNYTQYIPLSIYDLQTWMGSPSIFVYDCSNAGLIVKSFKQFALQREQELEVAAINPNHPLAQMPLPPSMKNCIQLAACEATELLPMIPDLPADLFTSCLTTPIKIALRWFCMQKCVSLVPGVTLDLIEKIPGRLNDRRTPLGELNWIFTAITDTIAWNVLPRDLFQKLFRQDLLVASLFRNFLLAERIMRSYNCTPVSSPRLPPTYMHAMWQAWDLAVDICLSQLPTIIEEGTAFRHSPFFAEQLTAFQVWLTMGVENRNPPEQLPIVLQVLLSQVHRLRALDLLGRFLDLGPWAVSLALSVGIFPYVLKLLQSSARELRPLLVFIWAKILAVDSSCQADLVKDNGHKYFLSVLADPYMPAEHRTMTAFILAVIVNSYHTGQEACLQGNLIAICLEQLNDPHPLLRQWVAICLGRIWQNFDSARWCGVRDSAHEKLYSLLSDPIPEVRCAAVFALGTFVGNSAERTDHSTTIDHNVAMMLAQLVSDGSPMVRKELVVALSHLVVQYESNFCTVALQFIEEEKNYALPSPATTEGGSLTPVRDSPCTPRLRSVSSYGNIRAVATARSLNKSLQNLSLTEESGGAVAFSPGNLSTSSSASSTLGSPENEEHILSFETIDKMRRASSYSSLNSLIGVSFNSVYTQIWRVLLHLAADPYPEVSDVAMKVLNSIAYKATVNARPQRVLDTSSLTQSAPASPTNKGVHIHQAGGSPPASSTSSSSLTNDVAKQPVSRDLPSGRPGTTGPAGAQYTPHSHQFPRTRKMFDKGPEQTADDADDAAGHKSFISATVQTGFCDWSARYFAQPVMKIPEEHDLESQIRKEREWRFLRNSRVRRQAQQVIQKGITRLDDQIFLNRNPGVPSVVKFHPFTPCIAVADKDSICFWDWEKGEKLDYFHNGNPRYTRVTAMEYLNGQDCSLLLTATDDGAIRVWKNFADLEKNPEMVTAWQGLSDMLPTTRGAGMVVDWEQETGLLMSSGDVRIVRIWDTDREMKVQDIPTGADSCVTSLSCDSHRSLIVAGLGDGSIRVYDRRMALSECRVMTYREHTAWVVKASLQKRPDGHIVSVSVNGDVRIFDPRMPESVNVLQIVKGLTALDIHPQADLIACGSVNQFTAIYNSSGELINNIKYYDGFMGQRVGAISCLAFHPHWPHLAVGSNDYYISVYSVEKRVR
UniProt Q13442, sequence (Q13442 whole entry): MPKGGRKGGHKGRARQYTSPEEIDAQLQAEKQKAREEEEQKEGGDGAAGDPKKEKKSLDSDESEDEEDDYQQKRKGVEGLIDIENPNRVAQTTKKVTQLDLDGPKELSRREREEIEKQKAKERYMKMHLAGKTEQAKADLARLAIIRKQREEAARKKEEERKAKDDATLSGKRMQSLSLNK
UniProt Q8IXI1, sequence (Q8IXI1 whole entry, looked up): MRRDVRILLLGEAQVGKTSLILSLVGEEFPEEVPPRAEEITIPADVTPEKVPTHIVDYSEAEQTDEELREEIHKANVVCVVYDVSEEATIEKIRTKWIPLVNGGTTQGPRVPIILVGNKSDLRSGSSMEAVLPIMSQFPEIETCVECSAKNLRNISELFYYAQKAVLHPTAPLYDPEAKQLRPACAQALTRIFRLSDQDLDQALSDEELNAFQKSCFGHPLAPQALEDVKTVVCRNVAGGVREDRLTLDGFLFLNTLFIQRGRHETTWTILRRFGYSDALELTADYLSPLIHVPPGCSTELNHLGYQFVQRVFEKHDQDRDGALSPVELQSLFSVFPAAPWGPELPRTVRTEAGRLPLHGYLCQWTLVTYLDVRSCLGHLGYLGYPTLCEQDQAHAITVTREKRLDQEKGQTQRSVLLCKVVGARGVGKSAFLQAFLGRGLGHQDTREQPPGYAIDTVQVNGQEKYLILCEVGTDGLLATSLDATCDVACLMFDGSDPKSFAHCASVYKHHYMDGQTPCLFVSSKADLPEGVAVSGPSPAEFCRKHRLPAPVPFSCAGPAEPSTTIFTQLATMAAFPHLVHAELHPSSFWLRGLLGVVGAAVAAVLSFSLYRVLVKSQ
UniProt Q9H5Z1, sequence (Q9H5Z1 whole entry, one chain of several): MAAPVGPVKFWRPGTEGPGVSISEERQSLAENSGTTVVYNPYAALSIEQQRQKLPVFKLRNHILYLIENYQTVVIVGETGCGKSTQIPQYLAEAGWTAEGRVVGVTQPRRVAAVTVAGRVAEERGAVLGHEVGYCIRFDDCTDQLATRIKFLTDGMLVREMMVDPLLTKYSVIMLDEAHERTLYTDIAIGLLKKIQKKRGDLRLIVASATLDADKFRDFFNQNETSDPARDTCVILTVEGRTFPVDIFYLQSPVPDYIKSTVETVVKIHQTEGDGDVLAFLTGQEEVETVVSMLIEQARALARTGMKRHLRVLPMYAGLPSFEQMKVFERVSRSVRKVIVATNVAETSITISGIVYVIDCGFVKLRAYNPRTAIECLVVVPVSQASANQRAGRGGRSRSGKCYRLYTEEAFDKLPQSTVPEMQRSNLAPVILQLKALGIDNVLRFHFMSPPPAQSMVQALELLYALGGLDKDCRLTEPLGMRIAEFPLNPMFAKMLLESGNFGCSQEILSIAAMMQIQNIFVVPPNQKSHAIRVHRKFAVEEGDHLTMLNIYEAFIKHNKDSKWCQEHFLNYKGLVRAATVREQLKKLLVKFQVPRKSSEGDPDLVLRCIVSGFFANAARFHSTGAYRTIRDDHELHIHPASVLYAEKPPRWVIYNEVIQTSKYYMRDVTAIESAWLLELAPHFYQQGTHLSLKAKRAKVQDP
UniProt Q8IUR0, sequence (Q8IUR0 whole entry): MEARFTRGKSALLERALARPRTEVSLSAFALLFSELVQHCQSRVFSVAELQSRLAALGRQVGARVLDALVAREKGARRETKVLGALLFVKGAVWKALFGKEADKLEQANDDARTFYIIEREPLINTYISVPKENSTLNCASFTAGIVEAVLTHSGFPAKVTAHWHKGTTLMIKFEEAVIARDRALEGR

Target	NP40-soluble protein abundance (concentration: 1mM)	NP40-soluble protein abundance (concentration: 2mM)	NP40-soluble protein abundance (concentration: 4mM)	NP40-soluble protein abundance (concentration: 6mM)	NP40-soluble protein abundance (concentration: 8mM)	NP40-soluble protein abundance (concentration: 10mM)
UniProt Q93074-2	1.01 ± 0.032	1 ± 0.028	1.06 ± 0.019	0.971 ± 0.08	0.984 ± 0.042	0.999 ± 0.067
UniProt Q86Y56	0.976 ± 0.045	0.931 ± 0.038	0.977 ± 0.037	1.01 ± 0.022	0.997 ± 0.055	0.991 ± 0.04
EXOSC6 (UniProt Q5RKV6)	1.04 ± 0.032	1.03 ± 0.041	1.08 ± 0.018	1.12 ± 0.036	1.14 ± 0.052	1.14 ± 0.074
RHOT2 (UniProt Q8IXI1)	1.02 ± 0.021	1 ± 0.073	1.02 ± 0.03	0.9999 ± 0.006	1.004 ± 0.01	1.02 ± 0.034
UniProt Q684P5-2|Q684P5-3|Q684P5	1 ± 0.035	1 ± 0.024	0.997 ± 0.051	0.977 ± 0.029	0.963 ± 0.048	0.968 ± 0.026
UniProt Q7Z7K6|Q7Z7K6-3	1.08 ± 0.068	1.153 ± 0.0086	1.3 ± 0.087	1.51 ± 0.12	1.72 ± 0.052	2.1 ± 0.13
ANKRD13A (UniProt Q8IZ07)	0.985 ± 0.017	0.981 ± 0.013	1.04 ± 0.029	1.06 ± 0.061	1.04 ± 0.03	1.08 ± 0.047
UniProt Q8N4N3|Q8N4N3-2	1 ± 0.013	0.996 ± 0.019	0.981 ± 0.027	0.96 ± 0.019	0.981 ± 0.027	0.959 ± 0.017
Q5THR1|Q9H5Z1|Q9H5Z1-2|F2Z2Z2 (UniProt Q9H5Z1)	1.02 ± 0.061	0.96808 ± 0.00094	1.01 ± 0.011	0.987 ± 0.024	0.991 ± 0.022	0.997 ± 0.023
SYAP1 (UniProt Q96A49)	1 ± 0.046	1.06 ± 0.077	0.952 ± 0.072	0.94 ± 0.021	0.94 ± 0.039	0.918 ± 0.08
UniProt Q14197|J3KS15	1 ± 0.1	0.952 ± 0.083	0.974 ± 0.087	0.95 ± 0.13	0.978 ± 0.14	0.953 ± 0.19
PYCR2 (UniProt Q96C36)	0.98 ± 0.028	1.01 ± 0.051	0.997 ± 0.013	1.01 ± 0.011	0.9755 ± 0.0097	1 ± 0.032
UniProt Q7Z3B4|Q7Z3B4-3	0.969 ± 0.054	0.9436 ± 0.0042	1 ± 0.064	1.07 ± 0.067	1.13 ± 0.078	1.09 ± 0.11
UniProt Q8N122|Q8N122-3	1.01 ± 0.031	0.955 ± 0.021	0.985 ± 0.011	0.972 ± 0.013	0.967 ± 0.018	0.994 ± 0.034
UniProt Q71F23	1.05 ± 0.028	1.07 ± 0.034	1.03 ± 0.016	1.02 ± 0.039	1.07 ± 0.013	1.08 ± 0.0087
OVCA2 (UniProt Q8WZ82)	1.01 ± 0.018	0.992 ± 0.052	1.01 ± 0.062	0.981 ± 0.018	1.01 ± 0.041	0.999 ± 0.03
PDAP1 (UniProt Q13442)	1.07 ± 0.072	1.17 ± 0.026	1.13 ± 0.048	1.26 ± 0.093	1.24 ± 0.085	1.35 ± 0.12
UniProt Q5M775|Q5M775-2|Q5M775-3|Q5M775-4|Q5M775-5	0.945 ± 0.062	0.89 ± 0.032	0.95 ± 0.05	1.04 ± 0.032	1.01 ± 0.031	0.992 ± 0.059

Target	NP40-soluble protein abundance (concentration: 1mM)	NP40-soluble protein abundance (concentration: 2mM)	NP40-soluble protein abundance (concentration: 4mM)	NP40-soluble protein abundance (concentration: 6mM)	NP40-soluble protein abundance (concentration: 8mM)	NP40-soluble protein abundance (concentration: 10mM)
UniProt Q8N5M4|E9PKV8	0.932 ± 0.054	0.94 ± 0.03	0.91 ± 0.032	0.984 ± 0.064	0.961 ± 0.055	0.938 ± 0.071
UniProt Q15223	1.01 ± 0.026	1.028 ± 0.0082	1.011 ± 0.0089	1.01 ± 0.011	0.997 ± 0.023	1.01 ± 0.028
UniProt Q5EBL8|Q5EBL8-2	1 ± 0.011	1.02 ± 0.023	0.9905 ± 0.0052	1 ± 0.025	1.02 ± 0.03	1.017 ± 0.0054
UniProt Q92793|Q92793-2	1.05 ± 0.037	1.05 ± 0.028	1.01 ± 0.035	1.01 ± 0.04	1.02 ± 0.015	1.05 ± 0.02
TRAPPC5 (UniProt Q8IUR0)	0.946 ± 0.055	0.933 ± 0.043	0.959 ± 0.073	1.187 ± 0.002	1.18 ± 0.043	1.12 ± 0.13
UniProt Q7L4P6|Q7L4P6-2	1.21 ± 0.13	1.37 ± 0.095	1.2 ± 0.15	1.14 ± 0.16	1.03 ± 0.043	1.23 ± 0.19
FAM91A1 (UniProt Q658Y4)	0.958 ± 0.033	0.915 ± 0.068	0.961 ± 0.031	0.99 ± 0.041	1.01 ± 0.034	0.975 ± 0.054
UniProt Q8WWW0|Q8WWW0-2	0.9981 ± 0.0063	0.996 ± 0.033	1.02 ± 0.018	1.03 ± 0.039	1.02 ± 0.029	1.03 ± 0.052
UniProt Q86U86|Q86U86-8	1.051 ± 0.009	1.1 ± 0.014	1.15 ± 0.017	1.226 ± 0.008	1.29 ± 0.035	1.37 ± 0.09
UniProt Q92804|Q92804-2	1.07 ± 0.15	1.15 ± 0.031	1.19 ± 0.17	1.27 ± 0.21	1.32 ± 0.13	1.54 ± 0.23
UniProt Q7L5Y1|Q7L5Y1-4|Q7L5Y1-5	0.992 ± 0.03	1 ± 0.016	1.007 ± 0.0081	0.99 ± 0.04	1.01 ± 0.013	0.996 ± 0.0075
UniProt Q16611|Q16611-2	0.994 ± 0.035	0.952 ± 0.016	0.985 ± 0.043	0.96 ± 0.023	0.974 ± 0.032	0.932 ± 0.026
UniProt Q86YS7	0.973 ± 0.015	0.97 ± 0.016	0.982 ± 0.017	0.942 ± 0.012	0.919 ± 0.015	0.948 ± 0.018
UniProt Q5RI15|Q5RI15-2	1.12 ± 0.073	1.13 ± 0.1	1.05 ± 0.034	1.1 ± 0.044	1.05 ± 0.049	1.11 ± 0.04
UniProt Q460N5|Q460N5-1	1.02 ± 0.02	0.993 ± 0.046	1.04 ± 0.039	0.9762 ± 0.0066	1.01 ± 0.029	0.9765 ± 0.0028
TTC37 (UniProt Q6PGP7)	0.822 ± 0.084	0.793 ± 0.14	0.791 ± 0.11	0.768 ± 0.077	0.761 ± 0.078	0.76 ± 0.079
UniProt Q6UXH1|Q6UXH1-4|Q6UXH1-5|Q6UXH1-6	1.01 ± 0.032	1.07 ± 0.056	1.01 ± 0.029	0.964 ± 0.019	0.956 ± 0.045	1.01 ± 0.029
